Test [1] is described as follows: NCI Yeast Anticancer Drug Screen. Data for the rad50 strain (AID 155).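 Also: 0% = growth of vehicle-only cultures of the same strain.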 The note with it: S. cerevisiae rad50 strain growth inhibition, stronger effect = higher value. In a few lines: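 A DNA repair-deficient yeast mutant serves as the test organism; compound-induced growth inhibition is calculated against vehicle-treated cells.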
The nature of test [2]: NCI Yeast Anticancer Drug Screen. Data for the mec2-1 strain (AID 157). To be noted: S. cerevisiae mec2-1 strain, stronger effect = higher value. In a few lines: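 Yeast mec2-1 mutant treated with compound. Readout: growth inhibition vs vehicle controls.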
Test [3] can be described thus: NCI Yeast Anticancer Drug Screen. Data for the sgs1 mgt1 strain (AID 161).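 Also: 0% = growth of cultures given vehicle only.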 The note with it: S. cerevisiae sgs1 mgt1 strain, stronger effect = higher value. The gist of the method: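 Test agents were incubated with a DNA-repair-mutant yeast strain. Growth was then read and compared against vehicle-treated controls.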
Test [4] can be described thus: NCI Yeast Anticancer Drug Screen. Data for the cln2 rad14 strain (AID 165).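 Also: 0% = growth equal to vehicle treated cultures.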 The note with it: S. cerevisiae cln2 rad14 strain, stronger effect = higher value. In a few lines: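 cln2 rad14 yeast strain; compound exposure; growth inhibition read vs vehicle controls.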
The nature of test [5]: NCI Yeast Anticancer Drug Screen. Data for the bub3 strain (AID 167). The note with it: S. cerevisiae bub3 mutant strain, stronger effect = higher value. In a few lines:
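Inhibition values come from growth of compound-treated mutant yeast normalised to vehicle-treated controls.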

Test [6] can be described thus: NCI Yeast Anticancer Drug Screen. Data for the mlh1 rad18 strain (AID 175). The note with it: S. cerevisiae mlh1 rad18 strain growth inhibition, stronger effect = higher value. The gist of the method:
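Yeast w/ defined DNA-repair lesions; compound exposure; growth vs vehicle controls → % inhibition.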

The mark [7] stands for this setting: at 5.0 µM (retest, dose inferred, filed as 0.5).
Setting [8] is: at 50.0 µM (retest, dose inferred, filed as 5.0).

About 79,000 compounds went through this panel and 15% of them were active in at least one assay; those are over-represented in the sample as a whole. Values without a mark were called inactive. Activity calls are given as the source filed them. Rule as the data show it: active = growth inhibition above about 70%; inactive = the rest.

Consider `O=C(NC[N+]12CCO[B-]1(c1ccc(Br)cc1)OCC2)c1ccccc1O` (stereo not drawn), for which the growth inhibition in test [1] (setting [7]) was 10%; in test [1] (setting [8]) it was 48%; in test [1] (at 50.0 µM), 65.2%; in test [2] (setting [7]), 11%; in test [2] (setting [8]), 43%; in test [2] (at 50.0 µM) it was 56.2%. For the same compound, the growth inhibition in test [3] (setting [7]) was 23%; in test [3] (setting [8]) it was 51%; in test [3] (at 50.0 µM), 60.2%; in test [4] (setting [7]) it was -4%; in test [4] (setting [8]) it was 38%; in test [4] (at 50.0 µM), 21.3%. For the same compound, the growth inhibition was 26% in test [5] (setting [7]); 63% in test [5] (setting [8]); 61.5% in test [5] (at 50.0 µM); 24% in test [6] (setting [7]); 72% (active) in test [6] (setting [8]); 87.9% (active) in test [6] (at 50.0 µM).
For the compound `COC(=O)c1cc(/C=C/c2ccccc2)on1`, the growth inhibition in test [1] (setting [7]) was -3%; in test [1] (setting [8]) it was 3%; in test [1] (at 50.0 µM), -3.75%; in test [2] (setting [7]) it was 5%; in test [2] (setting [8]) it was 1%; in test [2] (at 50.0 µM), 0.55%. The growth inhibition in test [3] (setting [7]) is 2%; in test [3] (setting [8]), 8%; in test [3] (at 50.0 µM), 10.5%; in test [4] (setting [7]) it was -4%; in test [4] (setting [8]), -14%; in test [4] (at 50.0 µM) it was 82.2% (active). Besides, the growth inhibition was 6% in test [5] (setting [7]); 14% in test [5] (setting [8]); 2.75% in test [5] (at 50.0 µM); -3% in test [6] (setting [7]); 2% in test [6] (setting [8]); -9.55% in test [6] (at 50.0 µM).
In the case of `COc1ccc(NC(=O)Nc2ccc(Cl)cc2)nn1`, the growth inhibition in test [1] (setting [7]) was -1%; in test [1] (setting [8]), 4%; in test [1] (at 50.0 µM) it was -10%; in test [2] (setting [7]) it was -4%; in test [2] (setting [8]), -3%; in test [2] (at 50.0 µM) it was 20.4%. The growth inhibition was -3% in test [3] (setting [7]); 3% in test [3] (setting [8]); 1.3% in test [3] (at 50.0 µM); -14% in test [4] (setting [7]); -8% in test [4] (setting [8]); 33.8% in test [4] (at 50.0 µM). The growth inhibition was -9% in test [5] (setting [7]); -7% in test [5] (setting [8]); -8.05% in test [5] (at 50.0 µM); -7% in test [6] (setting [7]); 3% in test [6] (setting [8]); -3.9% in test [6] (at 50.0 µM).
For the compound `O=[N+]([O-])c1cccc2c1[nH]c1c(-c3ccccc3)nccc12`, the growth inhibition in test [1] (setting [7]) is 2%; in test [1] (setting [8]) it was 83% (active); in test [1] (at 50.0 µM), 87.8% (active); in test [2] (setting [7]) it was 4%; in test [2] (setting [8]) it was 83% (active); in test [2] (at 50.0 µM), 47.8%. The growth inhibition in test [3] (setting [7]) was 4%; in test [3] (setting [8]) it was 93% (active); in test [3] (at 50.0 µM) it was 81% (active); in test [4] (setting [7]) it was 0%; in test [4] (setting [8]) it was 67%; in test [4] (at 50.0 µM), 80.3% (active). In addition, the growth inhibition in test [5] (setting [7]) is 1%; in test [5] (setting [8]) it was 67%; in test [5] (at 50.0 µM), 40%; in test [6] (setting [7]) it was 0%; in test [6] (setting [8]), 89% (active); in test [6] (at 50.0 µM), 89.8% (active).
`CCCCCCC(/C=C/c1c(Cl)cccc1Cl)=N\O`: the growth inhibition in test [1] (setting [7]) is -4%; in test [1] (setting [8]), 24%; in test [1] (at 50.0 µM) it was 83.4% (active); in test [2] (setting [7]), -4%; in test [2] (setting [8]), 46%; in test [2] (at 50.0 µM), 91.7% (active). For the same compound, the growth inhibition is -6% in test [3] (setting [7]); 67% in test [3] (setting [8]); 91.3% (active) in test [3] (at 50.0 µM); -1% in test [4] (setting [7]); 12% in test [4] (setting [8]); 69.1% in test [4] (at 50.0 µM). Also, the growth inhibition in test [5] (setting [7]) is -4%; in test [5] (setting [8]), 53%; in test [5] (at 50.0 µM), 92.8% (active); in test [6] (setting [7]), -10%; in test [6] (setting [8]), 56%; in test [6] (at 50.0 µM), 94.2% (active).
Turning to `Oc1ccc(CNC2CCCCC2)cc1`, the growth inhibition is -4% in test [1] (setting [7]); 4% in test [1] (setting [8]); 70.8% (active) in test [1] (at 50.0 µM); -13% in test [2] (setting [7]); -20% in test [2] (setting [8]); 31.2% in test [2] (at 50.0 µM). Besides, the growth inhibition in test [3] (setting [7]) is -5%; in test [3] (setting [8]) it was 10%; in test [3] (at 50.0 µM) it was 79.8% (active); in test [4] (setting [7]) it was -2%; in test [4] (setting [8]), -11%; in test [4] (at 50.0 µM), 50.5%. In addition, the growth inhibition was -14% in test [5] (setting [7]); -20% in test [5] (setting [8]); 37.4% in test [5] (at 50.0 µM); 1% in test [6] (setting [7]); -25% in test [6] (setting [8]); 46.9% in test [6] (at 50.0 µM).

For the origin of these results see PubChem BioAssay (NCI).
